Test [1] can be described thus: NCI Yeast Anticancer Drug Screen. Data for the rad50 strain (AID 155).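 Note: 0% = growth of vehicle-only cultures of the same strain.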 Conditions: S. cerevisiae rad50 strain growth inhibition, stronger effect = higher value. In short, it runs like this: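 A DNA repair-deficient yeast mutant serves as the test organism; compound-induced growth inhibition is calculated against vehicle-treated cells.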
A short description of test [2]: NCI Yeast Anticancer Drug Screen. Data for the mec2-1 strain (AID 157). Conditions: S. cerevisiae mec2-1 strain, stronger effect = higher value. In short, it runs like this:
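Cells of the genetically defined mec2-1 yeast strain are incubated with test compound. Inhibition of growth is calculated against vehicle-treated controls.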

Test [3] in a line: NCI Yeast Anticancer Drug Screen. Data for the sgs1 mgt1 strain (AID 161).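 Note: 0% = growth of cultures given vehicle only.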 As to conditions: S. cerevisiae sgs1 mgt1 strain, stronger effect = higher value. The procedure, abridged:
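Inhibition of yeast growth, normalised to vehicle-treated controls, is reported for a strain bearing genetic alterations in DNA damage repair.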

Test [4] can be described thus: NCI Yeast Anticancer Drug Screen. Data for the cln2 rad14 strain (AID 165).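 Note: 0% = growth equal to vehicle treated cultures.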 Conditions: S. cerevisiae cln2 rad14 strain, stronger effect = higher value. The procedure, abridged:
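The screen exposed genetically defined yeast (cln2 rad14) to test compounds and scored growth inhibition relative to vehicle-treated controls.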

A short description of test [5]: NCI Yeast Anticancer Drug Screen. Data for the bub3 strain (AID 167). Conditions: S. cerevisiae bub3 mutant strain, stronger effect = higher value. The procedure, abridged:
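Inhibition values come from growth of compound-treated mutant yeast normalised to vehicle-treated controls.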

Test [6] can be described thus: NCI Yeast Anticancer Drug Screen. Data for the mlh1 rad18 strain (AID 175). Conditions: S. cerevisiae mlh1 rad18 strain growth inhibition, stronger effect = higher value. The procedure, abridged: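 Compound-treated yeast growth, normalised to vehicle controls. Strain bears defined DNA repair mutations.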
Setting [7] is: at 5.0 µM (retest, dose inferred, filed as 0.5).
Setting [8] is: at 50.0 µM (retest, dose inferred, filed as 5.0).

These results are taken from PubChem BioAssay (NCI).

The panel holds about 79,000 compounds, 15% with a hit somewhere; the sample as a whole holds those more often. Values without a mark were called inactive. Calls of active or inactive are those of the source. Cut-off read from the data, not from the text of the source: active = growth inhibition above about 70%; inactive = the rest.

With `OC(c1ccccc1)(c1ccccc1)C1CCCCC1`, the growth inhibition in test [1] (setting [7]) was 14%; in test [1] (setting [8]), 97% (active); in test [1] (at 50.0 µM), 25.5%; in test [2] (setting [7]) it was 7%; in test [2] (setting [8]), 97% (active); in test [2] (at 50.0 µM) it was 1.7%. For the same compound, the growth inhibition in test [3] (setting [7]) is -4%; in test [3] (setting [8]) it was 98% (active); in test [3] (at 50.0 µM), 40.1%; in test [4] (setting [7]), -8%; in test [4] (setting [8]) it was 96% (active); in test [4] (at 50.0 µM) it was -5.35%. Also, the growth inhibition in test [5] (setting [7]) is -13%; in test [5] (setting [8]) it was 97% (active); in test [5] (at 50.0 µM), 5.95%; in test [6] (setting [7]), 2%; in test [6] (setting [8]) it was 97% (active); in test [6] (at 50.0 µM), 9.9%.
On to `COc1ccc(/C=N/NC(=O)c2ccco2)cc1OC`, for which the growth inhibition in test [1] (setting [7]) was -5%; in test [1] (setting [8]) it was 0%; in test [1] (at 50.0 µM) it was 63.5%; in test [2] (setting [7]), -5%; in test [2] (setting [8]), -15%; in test [2] (at 50.0 µM), 73.2% (active). Further, the growth inhibition was -3% in test [3] (setting [7]); 5% in test [3] (setting [8]); 23.8% in test [3] (at 50.0 µM); -21% in test [4] (setting [7]); -20% in test [4] (setting [8]); 19.1% in test [4] (at 50.0 µM). Besides, the growth inhibition in test [5] (setting [7]) was -7%; in test [5] (setting [8]), -13%; in test [5] (at 50.0 µM), 56.2%; in test [6] (setting [7]), -6%; in test [6] (setting [8]) it was -14%; in test [6] (at 50.0 µM) it was 35.8%.
Regarding `COc1cc(C(=O)[O][Sn]([c]2ccccc2)([c]2ccccc2)[c]2ccccc2)cc(OC)c1OC`, the growth inhibition in test [1] (setting [7]) was 100% (active); in test [1] (setting [8]), 99% (active); in test [1] (at 50.0 µM) it was 98.6% (active); in test [2] (setting [7]), 100% (active); in test [2] (setting [8]), 100% (active); in test [2] (at 50.0 µM) it was 99.2% (active). The growth inhibition was 99% (active) in test [3] (setting [7]); 99% (active) in test [3] (setting [8]); 98.5% (active) in test [3] (at 50.0 µM); 99% (active) in test [4] (setting [7]); 99% (active) in test [4] (setting [8]); 89.2% (active) in test [4] (at 50.0 µM). Further, the growth inhibition was 99% (active) in test [5] (setting [7]); 99% (active) in test [5] (setting [8]); 97% (active) in test [5] (at 50.0 µM); 99% (active) in test [6] (setting [7]); 99% (active) in test [6] (setting [8]); 98.3% (active) in test [6] (at 50.0 µM).
Take `N=c1n(CC(=O)NC23CC4CC(CC(C4)C2)C3)c2ccccc2n1CC(=O)NC12CC3CC(CC(C3)C1)C2`: the growth inhibition in test [1] (setting [7]) is -4%; in test [1] (setting [8]), 34%; in test [1] (at 50.0 µM) it was 59.1%; in test [2] (setting [7]), -15%; in test [2] (setting [8]) it was 8%; in test [2] (at 50.0 µM), 34.2%. Further, the growth inhibition in test [3] (setting [7]) was -2%; in test [3] (setting [8]), 42%; in test [3] (at 50.0 µM) it was 44.5%; in test [4] (setting [7]) it was -14%; in test [4] (setting [8]) it was 25%; in test [4] (at 50.0 µM), 44%. Moreover, the growth inhibition was -19% in test [5] (setting [7]); 12% in test [5] (setting [8]); 59.5% in test [5] (at 50.0 µM); -5% in test [6] (setting [7]); 27% in test [6] (setting [8]); 79.1% (active) in test [6] (at 50.0 µM).
With `Oc1ccccc1/C=N\N=C\c1ccccc1O`, the growth inhibition in test [1] (setting [7]) is 5%; in test [1] (setting [8]) it was -22%; in test [1] (at 50.0 µM), 8.75%; in test [2] (setting [7]), -10%; in test [2] (setting [8]) it was -3%; in test [2] (at 50.0 µM), 3.5%. Further, the growth inhibition in test [3] (setting [7]) was 4%; in test [3] (setting [8]), 4%; in test [3] (at 50.0 µM), -10.8%; in test [4] (setting [7]) it was 7%; in test [4] (setting [8]), -3%; in test [4] (at 50.0 µM), 37.2%. In addition, the growth inhibition is -70% in test [5] (setting [7]); 6% in test [5] (setting [8]); 0.8% in test [5] (at 50.0 µM); 2% in test [6] (setting [7]); 0% in test [6] (setting [8]); 13.2% in test [6] (at 50.0 µM).
For `COc1ccc2c(c1)C1(C)CCCC(C)(C(=O)O)C1CC2` (stereo not given), the growth inhibition in test [1] (setting [7]) was -8%; in test [1] (setting [8]), 99% (active); in test [1] (at 50.0 µM), 99.5% (active); in test [2] (setting [7]), -7%; in test [2] (setting [8]), 99% (active); in test [2] (at 50.0 µM) it was 99.5% (active). Besides, the growth inhibition was 1% in test [3] (setting [7]); 99% (active) in test [3] (setting [8]); 99.6% (active) in test [3] (at 50.0 µM); -103% in test [4] (setting [7]); 99% (active) in test [4] (setting [8]); 96.8% (active) in test [4] (at 50.0 µM). Further, the growth inhibition in test [5] (setting [7]) is -8%; in test [5] (setting [8]), 93% (active); in test [5] (at 50.0 µM) it was 99% (active); in test [6] (setting [7]), 2%; in test [6] (setting [8]) it was 98% (active); in test [6] (at 50.0 µM), 99.5% (active).
As for `CC(C)c1ccc(C(=O)C2CC2)cc1`, the growth inhibition in test [1] (setting [7]) is -23%; in test [1] (setting [8]), 0%; in test [1] (at 50.0 µM) it was 34.6%; in test [2] (setting [7]), -10%; in test [2] (setting [8]), -27%; in test [2] (at 50.0 µM), 42.9%. Further, the growth inhibition in test [3] (setting [7]) is -12%; in test [3] (setting [8]), -14%; in test [3] (at 50.0 µM), 50.6%; in test [4] (setting [7]), 9%; in test [4] (setting [8]), 24%; in test [4] (at 50.0 µM), 40.5%. In addition, the growth inhibition in test [5] (setting [7]) is -29%; in test [5] (setting [8]), -20%; in test [5] (at 50.0 µM), 65.3%; in test [6] (setting [7]) it was -22%; in test [6] (setting [8]) it was -18%; in test [6] (at 50.0 µM), 21%.
In the case of `Cc1ccc(S(=O)(=O)OCC(/C=N/NC(N)=O)OCOC(C)/C=N/NC(N)=O)cc1` (stereo not given), the growth inhibition in test [1] (setting [7]) is -2%; in test [1] (setting [8]) it was -7%; in test [1] (at 50.0 µM), 14.8%; in test [2] (setting [7]), 0%; in test [2] (setting [8]) it was -5%; in test [2] (at 50.0 µM), 99.2% (active). Also, the growth inhibition in test [3] (setting [7]) was -4%; in test [3] (setting [8]), -8%; in test [3] (at 50.0 µM), 1.95%; in test [4] (setting [7]), 1%; in test [4] (setting [8]), -8%; in test [4] (at 50.0 µM), 46.8%. For the same compound, the growth inhibition in test [5] (setting [7]) was 1%; in test [5] (setting [8]), -2%; in test [5] (at 50.0 µM) it was -1.4%; in test [6] (setting [7]), 1%; in test [6] (setting [8]) it was -3%; in test [6] (at 50.0 µM), 19.1%.
Take `Clc1ccc(Oc2nc(Cl)nc3[nH]ncc23)cc1`: the growth inhibition was 7% in test [1] (setting [7]); 35% in test [1] (setting [8]); 38% in test [1] (at 50.0 µM); 4% in test [2] (setting [7]); 58% in test [2] (setting [8]); 30.6% in test [2] (at 50.0 µM). Also, the growth inhibition in test [3] (setting [7]) is 11%; in test [3] (setting [8]) it was 78% (active); in test [3] (at 50.0 µM) it was 72.9% (active); in test [4] (setting [7]), 8%; in test [4] (setting [8]), 32%; in test [4] (at 50.0 µM), -4.85%. Moreover, the growth inhibition in test [5] (setting [7]) was 7%; in test [5] (setting [8]), 37%; in test [5] (at 50.0 µM) it was 18.4%; in test [6] (setting [7]) it was 10%; in test [6] (setting [8]), 68%; in test [6] (at 50.0 µM) it was 40.1%.
For the compound `NC(=S)Nc1cccc(C(F)(F)F)c1`, the growth inhibition is -14% in test [1] (setting [7]); 92% (active) in test [1] (setting [8]); 99.2% (active) in test [1] (at 50.0 µM); -20% in test [2] (setting [7]); 95% (active) in test [2] (setting [8]); 99.2% (active) in test [2] (at 50.0 µM). The growth inhibition in test [3] (setting [7]) is -10%; in test [3] (setting [8]) it was 92% (active); in test [3] (at 50.0 µM) it was 99.2% (active); in test [4] (setting [7]) it was -45%; in test [4] (setting [8]), 92% (active); in test [4] (at 50.0 µM), 98.9% (active). The growth inhibition is -24% in test [5] (setting [7]); 94% (active) in test [5] (setting [8]); 98.9% (active) in test [5] (at 50.0 µM); -19% in test [6] (setting [7]); 93% (active) in test [6] (setting [8]); 98.9% (active) in test [6] (at 50.0 µM).
